PubChem BioAssay (NCI)
This is part of a sample that, as a whole, favours compounds with a hit. Of some 83,000 tested, about 20% had one in any assay.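 Treatment: one concentration, 48 hours, 96-well format. Scoring: percent growth, with anything below 10 considered active.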 Unmarked numbers belong to inactive results. Activity calls are given as the source filed them.

Experiments:
Assay in all cases: NCI-60 one-dose screen, 48 h (100 = growth as untreated, 0 = no growth, -100 = all killed)
Settings in all cases: 10 µM unless noted
NCI-H23 lung = tested on: NCI-H23 lung
NCI-H226 lung = tested on: NCI-H226 lung
NCI-H322M lung = tested on: NCI-H322M lung
HOP-62 NSCLC = tested on: HOP-62 NSCLC
NCI-H460 lung = tested on: NCI-H460 lung
HOP-92 NSCLC = tested on: HOP-92 NSCLC
NCI-H522 lung = tested on: NCI-H522 lung
A549/ATCC NSCLC = tested on: A549/ATCC NSCLC
COLO 205 colon = tested on: COLO 205 colon
DU-145 prostate = tested on: DU-145 prostate
K-562 leukemia = tested on: K-562 leukemia
MALME-3M melanoma = tested on: MALME-3M melanoma
MDA-MB-231 breast = tested on: MDA-MB-231 breast
RXF 393 renal = tested on: RXF 393 renal
SF-268 CNS = tested on: SF-268 CNS
SF-295 CNS = tested on: SF-295 CNS
SF-539 CNS = tested on: SF-539 CNS
UACC-257 melanoma = tested on: UACC-257 melanoma
M14 melanoma = tested on: M14 melanoma
786-0 renal = tested on: 786-0 renal

Row | SMILES | growth (NCI-H23 lung) | growth (NCI-H226 lung) | growth (NCI-H322M lung) | growth (HOP-62 NSCLC) | growth (NCI-H460 lung) | growth (HOP-92 NSCLC) | growth (NCI-H522 lung) | growth (A549/ATCC NSCLC) | growth (COLO 205 colon) | growth (DU-145 prostate) | growth (K-562 leukemia) | growth (MALME-3M melanoma) | growth (MDA-MB-231 breast) | growth (RXF 393 renal) | growth (SF-268 CNS) | growth (SF-295 CNS) | growth (SF-539 CNS) | growth (UACC-257 melanoma) | growth (M14 melanoma) | growth (786-0 renal)
1 | COc1ccc(CCN2CC=Cn3c2nc2ccccc2c3=O)cc1 | 25% | 11.7% | 47.3% | 39.9% | 5.96% (active) | 28.1% | 4.09% (active) | 24.1% | -43.2% (active) | 7.97% (active) | 10.8% | 63.2% | 18.8% | 36.7% | 35.7% | 17.2% | -34.1% (active) | 80.3% | 16.4% | –
2 | O=C(CNC1C2CC3CC(C2)CC1C3)Sc1nnc2sc3ccccc3n12 (centres undefined) | 95% | 91.3% | 113% | 104% | 97.9% | 46.2% | 96.4% | 108% | 106% | 110% | – | 95.2% | 81.5% | 114% | 101% | 94.2% | 94.3% | 116% | 104% | –
3 | CC[C@H](Nc1nc(N)nc(C)c1C#N)c1nc2cccc(NCc3ccc(C(=O)NO)cc3)c2c(=O)n1-c1ccccc1 | -22.9% (active) | 24.3% | 15% | 9.2% (active) | 3.85% (active) | -16.7% (active) | -37.6% (active) | 1.14% (active) | -2.48% (active) | 17.2% | – | 21.5% | 7.58% (active) | -21.7% (active) | 9.63% (active) | -3.97% (active) | -18.8% (active) | 0.817% (active) | 0.234% (active) | 6.94% (active)
4 | CC(C)CC(CC1=CCC2CC1C2(C)C)C1=C(O)C(C)(C)C(=O)C(C)(C)C1=O (centres undefined) | 5.33% (active) | 13.7% | 9.97% (active) | -4.19% (active) | 4.62% (active) | -27.4% (active) | 3.54% (active) | 0.788% (active) | -65.7% (active) | 33.6% | – | 13.9% | -6.26% (active) | 7.5% (active) | 21.4% | -24.3% (active) | 17% | -23.2% (active) | 20.3% | 6.76% (active)
5 | O=C(CCN1CCOCC1)Nc1ccc(Cn2nnc3c2C(=O)c2nnn(Cc4ccc(NC(=O)CCN5CCOCC5)cc4)c2C3=O)cc1 | -20.9% (active) | 86.5% | 10% | 70.9% | 13.3% | -20% (active) | -28.9% (active) | 84.8% | -73.8% (active) | 60.6% | – | -69.9% (active) | -4.23% (active) | 65.5% | 1.49% (active) | 50.8% | – | -80.5% (active) | 35.9% | 98.5%
6 | C/C(=C(/c1ccc(O)cc1)c1ccc(Cl)cc1)c1ccccc1 | -62.5% (active) | -80.4% (active) | -95% (active) | -90.8% (active) | -91.2% (active) | – | -78% (active) | -85.8% (active) | -82.8% (active) | -75.2% (active) | -1.81% (active) | -94.6% (active) | -83.3% (active) | -79.3% (active) | -83.4% (active) | -95.1% (active) | -96% (active) | -74.6% (active) | -78.1% (active) | -89.3% (active)
7 | C[C@@H]1CC[C@@H]2[C@@H]1[C@H](OC(=O)/C=C/c1ccccc1)[C@]1(C3CCCCC3)C[C@@H](OC(=O)CO)[C@@]2(C)O1 | 81.9% | 68.2% | 92.9% | 86% | 68.3% | 55.3% | 65.9% | 53.1% | 80.6% | 81.5% | – | 104% | 84.7% | 26.9% | 32.1% | 87.5% | 89.6% | 67.8% | 89.9% | 73.2%
8 | CN(C)CC(=O)Nc1ccc(Cn2nnc3c2C(=O)c2nnn(Cc4ccc(NC(=O)CN(C)C)cc4)c2C3=O)cc1 | -31.7% (active) | -56.2% (active) | -52.6% (active) | -67.4% (active) | -3.43% (active) | -53.8% (active) | -67% (active) | -59.8% (active) | -80.4% (active) | -96.2% (active) | – | -81.2% (active) | -14.2% (active) | -77.4% (active) | -49.1% (active) | -87.4% (active) | – | -71.1% (active) | -89.4% (active) | -76.4% (active)
